Assay [1] addresses Lysosomal acid glucosylceramidase (Homo sapiens) (UniProt P04062). In words: Glucocerebrosidase-p2 (AID 348; in the data active means potency below about 10 µM; further: potency means the concentration at half of the fitted maximal effect). Particulars: purified GBA, blue fluorogenic substrate, 40 min. An outline of the steps:
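Compounds titrated from 0.6 nM upwards against 0.2 nM enzyme in pH 5.9 citric acid/KH2PO4, taurocholate, tween-20; blue fluorogenic substrate 80 uM, 40 min room temperature, stopped and read Ex 365/Em 440 for AC50.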

Assay [2] is described as follows: AP1 Signaling Pathway (AID 357; active means well fitted curve in either direction with a large enough effect, not every such curve was filed as active;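 further: ME-180 reporter cells stimulated with EGF at its EC50 level; on the % scale 0 is the no-effect control and ±100 the full control effect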). Particulars: ME-180 AP-1-bla reporter, EGF-induced, beta-lactamase ratio, 5 h; at 7.69 µM (top of the series) unless noted. An outline of the steps: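 A ratiometric CCF4 readout (405 nm excitation; 460 and 530 nm emission) quantified AP-1-driven beta-lactamase in ME-180 cells after 5 h with compound and EC50 EGF; AC50 values were derived for activators and inhibitors.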

In assay [3] the target is Cytochrome P450 1A2 (Homo sapiens) (UniProt P05177). In words: p450-cyp1a2 (AID 410; calls by dose curve; further: potency means the concentration at half of the fitted maximal effect). Particulars: recombinant CYP1A2, luciferin-ME demethylation, luminescence; series mostly up to 57 µM. The method in brief: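 Luminescent readout of luciferin formed from Luciferin-ME by human CYP1A2; data normalized against complete inhibition by 57 uM furafylline. Enzyme 20nM, substrate 100uM at Km, 100mM KPO4 buffer, 60 min reaction at room temperature.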

The nature of assay [4]: NFAT Signaling Pathway (AID 444; active means well fitted curve in either direction with a large enough effect, not every such curve was filed as active;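 further: carbachol stimulus at about its EC50 of 1 µM final; on the % scale 0 is the no-effect control and ±100 the full control effect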). Particulars: Jurkat NFAT-bla M1, carbachol, beta-lactamase ratio, 5 h; at 7.69 µM (top of the series) unless noted. An outline of the steps:
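Read-out: CCF4 FRET ratio (460 nm/530 nm) after 1 h RT dye loading, used for %activity and AC50 from titration series. Cells: Jurkat NFAT-β-lactamase/M1 line, treated with compound plus 1 uM carbachol for 5 h, 37 °C.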

Assay [5] is described as follows: Stat Signaling Pathway (AID 446; active means well fitted curve in either direction with a large enough effect, not every such curve was filed as active;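 further: ME-180 cervical cancer cells given 40 pM IL-6 alongside compound; SIE-controlled beta-lactamase reporter measured as 460/530 nm FRET emission ratio; on the % scale 0 is the no-effect control and ±100 the full control effect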). Particulars: ME-180 (cervical carcinoma) SIE beta-lactamase reporter, IL-6 stimulated, 5 h; at 7.69 µM (top of the series) unless noted. The method in brief:
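IL-6/STAT signaling read in ME-180 cells via an SIE beta-lactamase reporter. Stimulus was 40 pM IL-6 (its AC50) for 5 hrs, so both activation and inhibition register.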

For assay [6], the target named is Glucocorticoid receptor (Homo sapiens) (UniProt P04150). In words: GR-GFP Redistribution (AID 450;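 active means compounds whose dose series gives a full or clear partial fitted curve of increased nuclear translocation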; further: potency means the concentration at half of the fitted maximal effect). Particulars: U2OS GR-GFP nuclear translocation, laser cytometry, 2 h.
For assay [7] the target is unchanged. Nature of the assay: GR-EFC Redistribution (AID 451; calls by dose curve; further: potency means the concentration at half of the fitted maximal effect). Particulars: CHO-K1 GR-EFC translocation, beta-gal luminescence, 2 h. The method in brief:
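Translocation of GR-ED fusion to nuclear EA restores b-gal, read by luminescence after 1 h room-temperature detection. Engineered CHO-K1 biosensor cells, 1,000/well, exposed 2 h at 37 C to titrations up to 46 uM final.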

Assay [8] addresses Mitogen-activated protein kinase 10 (Mus musculus) (UniProt Q61831). In words: JNK3 AlphaScreen Assay (AID 530; active means well fitted curve in either direction with a large enough effect, not every such curve was filed as active;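 further: kinase came from lysate of stimulated human HepG2 cells; signal reports phosphorylation of biotinylated GST-cJun 1-79 at Ser73 with 10 µM ATP; on the % scale 0 is the no-effect control and ±100 the full control effect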). Particulars: JNK3 lysate, c-Jun phosphorylation; series mostly up to 57.1 µM. The method in brief: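 Compound titrations were preincubated 15 minutes at room temperature with substrate, antibody and pre-activated JNK3-containing HepG2 lysate. Reactions were started with 10 uM ATP and stopped with EDTA-containing bead buffer for AlphaScreen detection.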
On the technique in general: Alpha assays give light when donor and acceptor beads are brought close together.

The target in assay [9] is 3',5'-cyclic-AMP phosphodiesterase 4B (Homo sapiens) (UniProt Q07343). In words: qHTS Assay for Inhibitors of PDE-IV (AID 607; active means well fitted activation curve with a large enough effect in the main read-out, with a control signal flat, not every such curve was filed as active; further: % of control where 0% means no effect). Particulars: HEK293 ACTOne CNG channel cells, membrane potential fluorescence; series mostly up to 22.9 µM. The method in brief:
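Live HEK293 cells with a modified cyclic nucleotide-gated (CNG) channel report intracellular cAMP via membrane-potential dye fluorescence (ex 535/em 590 nm). Endogenous PDE-IV was targeted. Compounds were tested at up to 22.9 uM final; RO 20-1724 100 uM served as control.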

Assay [10] addresses Dual specificity protein kinase CLK4 (Homo sapiens) (UniProt Q9HAZ1). In words: qHTS Assay for Inhibitors of CDC-like Kinase 4 (Kinase-Glo Assay) (AID 1770). Further: nearly all actives have a fitted effect of over 65% in size. Further: potency means the concentration at half of the fitted maximal effect. Particulars: recombinant Clk4, Kinase-Glo ATP depletion luminescence; series mostly up to 66.7 µM. An outline of the steps:
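Readout: Kinase-Glo luminescence from ATP left after a 4.5 h room-temperature reaction of 25 nM Clk4 with 100 uM RS peptide and 1 uM ATP (final). Buffer: 25 mM Tris pH 7.5, 10 mM MgCl2.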
In general terms: qHTS replaces the single test concentration by a dilution series.

Assay [11] has the same target. In words: qHTS Assay for Inhibitors of CDC-like Kinase 4 (ADP-Glo Assay) (AID 1771). Further: nearly all actives have a fitted effect of over 70% in size. Further: potency means the concentration at half of the fitted maximal effect. Particulars: recombinant CLK4, ADP-Glo luminescence; series mostly up to 80 µM. The method in brief:
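Luminescence from ADP-Glo reports ADP produced by 25 nM Clk4 acting on 100 uM RS repeat peptide with 1 uM ATP over 1 hr at room temperature; residual ATP is depleted before ADP is converted to ATP for detection.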

In assay [12] the target is Ubiquitin carboxyl-terminal hydrolase 1 (Homo sapiens) (UniProt O94782). In words: Inhibitors of USP1/UAF1: Pilot qHTS (AID 504865).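 Further: rhodamine fluorescence freed from ubiquitin-rhodamine substrate followed over time; top concentration of the series differs between compounds; on the % scale 0 is the no-effect control and ±100 the full control effect; nearly all actives have a fitted effect of over 35% in size.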 Particulars: purified USP1/UAF1, Ub-rhodamine cleavage fluorescence; series mostly up to 54.9 µM. The method in brief: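 1nM USP1/UAF1 + cpd, 15 min RT; start w/ Ub-Rho 150nM final; kinetic FL 480/540 nm, 6 reads q60 s. Buffer 50mM HEPES pH 7.8, 0.5mM EDTA, 1mM TCEP, 0.01% Tween-20, 0.1 mg/ml BSA.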

A short description of assay [13]: Primary qHTS for small molecule stabilizers of the endoplasmic reticulum resident proteome: Secreted ER Calcium Modulated Protein (SERCaMP) assay (AID 1508630). Further: on the % scale 0 is the no-effect control and ±100 the full control effect. Particulars: SH-SY5Y GLuc-SERCaMP (Gaussia luciferase released on ER calcium loss) secretion, thapsigargin, luminescence; series mostly up to 38.4 µM. The method in brief: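 GLuc-SERCaMP-expressing SH-SY5Y cells, pretreated 16 h with compound, are challenged with thapsigargin to empty ER calcium stores; after 4 h, coelenterazine is added directly to the medium and luminescence is imaged.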

The target of assay [14] is Cytochrome P450 3A4 (Homo sapiens) (UniProt P08684). Nature of the assay: qHTS Assay for Activators of Cytochrome P450 3A4 (AID 885). Further: nearly all actives have a fitted effect of over 65% in size. Particulars: recombinant CYP3A4, Luciferin-PPXE luminescence, 60 min; series mostly up to 57.1 µM. An outline of the steps:
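Quantitative HTS format: compounds preincubated with 20nM human CYP3A4 and Luciferin-PPXE substrate at KM, reaction started by NADPH regeneration, stopped after 60 min, luciferase luminescence read 20 min later.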

In assay [15] the target is Cytochrome P450 2D6 (Homo sapiens) (UniProt P10635). In words: qHTS Assay for Inhibitors and Substrates of Cytochrome P450 2D6 (AID 891). Further: potency means the concentration at half of the fitted maximal effect; nearly all actives have a fitted effect of over 60% in size. Particulars: recombinant CYP2D6, luciferin-ME EGE luminescence; series mostly up to 57.1 µM. An outline of the steps: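 Human CYP2D6 (5 nM) with 30 uM Luciferin-ME EGE (at Km) in 100 mM KPO4, compound preincubated 10 min, then NADPH regeneration system for 60 min at room temperature. Luciferin read by luminescence; normalized to 1.43 uM quinidine.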

For assay [16], the target named is Cytochrome P450 3A4 (Homo sapiens) (UniProt P08684). Nature of the assay: qHTS Assay for Inhibitors and Substrates of Cytochrome P450 3A4 (AID 884). Further: potency means the concentration at half of the fitted maximal effect; nearly all actives have a fitted effect of over 50% in size. Particulars: recombinant CYP3A4, Luciferin-PPXE luminescence; series mostly up to 57.1 µM. An outline of the steps:
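20 nM human CYP3A4 with 25 uM Luciferin-PPXE (at KM) in 200 mM KPO4, preincubated 10 min with compound; NADPH regeneration started a 60 min RT reaction. Luciferin detected by luminescence, normalized to 57 uM ketoconazole as full inhibition.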

The target of assay [17] is Cytochrome P450 2C19 (Homo sapiens) (UniProt P33261). In words: qHTS Assay for Inhibitors and Substrates of Cytochrome P450 2C19 (AID 899). Further: potency means the concentration at half of the fitted maximal effect; nearly all actives have a fitted effect of over 60% in size. Particulars: recombinant CYP2C19, luciferin-H EGE luminescence; series mostly up to 57.1 µM. An outline of the steps:
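Luminescence readout of luciferin formed from 10uM Luciferin-H EGE (KM level) by 5 nM CYP2C19 in 50mM KPO4. 60 min NADPH-driven reaction at 37C after 10 min compound preincubation; data scaled to 57uM ketoconazole inhibition.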

Assay [18] addresses Cytochrome P450 2C9 (Homo sapiens) (UniProt P11712). Nature of the assay: qHTS Assay for Inhibitors and Substrates of Cytochrome P450 2C9 (AID 883). Further: potency means the concentration at half of the fitted maximal effect; nearly all actives have a fitted effect of over 60% in size. Particulars: recombinant CYP2C9, luciferin-H luminescence, 60 min; series mostly up to 57.1 µM. The method in brief:
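Luminescent read-out of deoxyluciferin hydroxylation, normalized to 57uM sulphaphenazole (AC100). Reaction: 10nM enzyme, 100uM Luciferin-H (equal to KM), 25mM KPO4, 10 min compound preincubation, then 60 min with NADPH regeneration, both at 37C.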

In assay [19] the target is Dual specificity protein kinase CLK4 (Homo sapiens) (UniProt Q9HAZ1). In words: qHTS Assay for Inhibitors of CDC-like Kinase 4 (ADP-FP Assay) (AID 1795).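 Further: recombinant human CLK4 phosphorylating RS repeat peptide at 1 µM ATP; on the % scale 0 is the no-effect control and ±100 the full control effect; nearly all actives have a fitted effect of over 60% in size.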 Particulars: Transcreener ADP fluorescence polarization; series mostly up to 50 µM. An outline of the steps:
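FP readout: Orange Transcreener ADP2 tracer (4 nM) plus ADP antibody, read after 30 min at room temperature. Kinase step: 6.25 nM Clk4, 100 uM RS peptide, 1 uM ATP, pH 7.5, 1 h.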

A number with no mark means an inactive call. Records with an inconclusive call do not appear. The source made the active and inactive calls. Unless noted, the call rests on the fitted dose curve; in most records, active means well fitted curve in the direction sought with a large enough effect; inconclusive means small, poorly fitted or top-dose-only effect, or another doubt; inactive means no such curve, though single readings can be large; an effect the other way counts as inactive or inconclusive. Bounds are passed on as bounds.

Sequence of Dual specificity protein kinase CLK4 (Homo sapiens) (Q9HAZ1 whole entry, looked up): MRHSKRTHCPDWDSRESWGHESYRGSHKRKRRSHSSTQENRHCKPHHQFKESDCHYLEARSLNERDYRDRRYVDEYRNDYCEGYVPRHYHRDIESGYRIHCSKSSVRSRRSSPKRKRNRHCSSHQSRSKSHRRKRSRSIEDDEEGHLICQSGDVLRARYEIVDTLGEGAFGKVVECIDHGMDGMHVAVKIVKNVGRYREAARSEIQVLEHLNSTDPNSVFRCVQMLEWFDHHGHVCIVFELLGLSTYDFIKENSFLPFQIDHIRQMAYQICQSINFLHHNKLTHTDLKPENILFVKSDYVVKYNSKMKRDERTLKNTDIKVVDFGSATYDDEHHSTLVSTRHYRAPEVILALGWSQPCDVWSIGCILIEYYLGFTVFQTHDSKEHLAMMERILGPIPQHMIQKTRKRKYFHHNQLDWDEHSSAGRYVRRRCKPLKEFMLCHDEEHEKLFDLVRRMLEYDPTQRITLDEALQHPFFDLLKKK
Sequence of Cytochrome P450 1A2 (Homo sapiens) (P05177 whole entry, looked up): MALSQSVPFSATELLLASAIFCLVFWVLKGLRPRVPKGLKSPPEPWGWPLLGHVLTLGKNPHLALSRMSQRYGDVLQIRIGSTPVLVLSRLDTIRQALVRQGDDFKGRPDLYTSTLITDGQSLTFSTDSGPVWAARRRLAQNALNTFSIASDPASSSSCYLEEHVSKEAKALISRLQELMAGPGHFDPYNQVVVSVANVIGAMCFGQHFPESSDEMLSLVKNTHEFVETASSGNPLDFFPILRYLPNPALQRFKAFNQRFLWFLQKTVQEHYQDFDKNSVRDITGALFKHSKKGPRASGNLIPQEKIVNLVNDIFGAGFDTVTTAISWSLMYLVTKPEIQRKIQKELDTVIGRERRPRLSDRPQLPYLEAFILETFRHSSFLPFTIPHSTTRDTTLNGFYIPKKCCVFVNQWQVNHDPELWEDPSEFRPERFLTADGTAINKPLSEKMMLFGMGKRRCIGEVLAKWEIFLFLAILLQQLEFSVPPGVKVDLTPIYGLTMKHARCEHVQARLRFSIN
Sequence of 3',5'-cyclic-AMP phosphodiesterase 4B (Homo sapiens) (Q07343 whole entry, looked up): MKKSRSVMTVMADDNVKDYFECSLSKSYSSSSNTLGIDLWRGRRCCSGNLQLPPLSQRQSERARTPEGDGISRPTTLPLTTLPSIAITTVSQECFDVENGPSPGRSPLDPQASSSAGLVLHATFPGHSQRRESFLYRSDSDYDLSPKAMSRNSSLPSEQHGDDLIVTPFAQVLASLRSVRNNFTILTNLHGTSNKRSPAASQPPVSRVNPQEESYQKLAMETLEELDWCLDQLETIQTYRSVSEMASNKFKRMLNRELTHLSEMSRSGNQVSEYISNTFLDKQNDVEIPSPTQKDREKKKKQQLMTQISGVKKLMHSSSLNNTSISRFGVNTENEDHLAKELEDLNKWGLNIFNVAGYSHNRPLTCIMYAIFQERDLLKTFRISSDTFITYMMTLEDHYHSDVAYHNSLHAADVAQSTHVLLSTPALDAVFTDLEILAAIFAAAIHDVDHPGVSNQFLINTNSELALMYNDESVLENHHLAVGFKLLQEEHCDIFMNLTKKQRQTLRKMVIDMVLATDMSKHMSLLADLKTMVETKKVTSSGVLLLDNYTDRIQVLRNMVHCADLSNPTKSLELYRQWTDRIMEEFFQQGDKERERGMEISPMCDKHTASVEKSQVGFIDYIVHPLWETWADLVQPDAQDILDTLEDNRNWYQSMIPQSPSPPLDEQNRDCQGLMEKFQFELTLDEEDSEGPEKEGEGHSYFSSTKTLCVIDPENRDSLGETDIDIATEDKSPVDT
Sequence of Glucocorticoid receptor (Homo sapiens) (P04150 whole entry, looked up): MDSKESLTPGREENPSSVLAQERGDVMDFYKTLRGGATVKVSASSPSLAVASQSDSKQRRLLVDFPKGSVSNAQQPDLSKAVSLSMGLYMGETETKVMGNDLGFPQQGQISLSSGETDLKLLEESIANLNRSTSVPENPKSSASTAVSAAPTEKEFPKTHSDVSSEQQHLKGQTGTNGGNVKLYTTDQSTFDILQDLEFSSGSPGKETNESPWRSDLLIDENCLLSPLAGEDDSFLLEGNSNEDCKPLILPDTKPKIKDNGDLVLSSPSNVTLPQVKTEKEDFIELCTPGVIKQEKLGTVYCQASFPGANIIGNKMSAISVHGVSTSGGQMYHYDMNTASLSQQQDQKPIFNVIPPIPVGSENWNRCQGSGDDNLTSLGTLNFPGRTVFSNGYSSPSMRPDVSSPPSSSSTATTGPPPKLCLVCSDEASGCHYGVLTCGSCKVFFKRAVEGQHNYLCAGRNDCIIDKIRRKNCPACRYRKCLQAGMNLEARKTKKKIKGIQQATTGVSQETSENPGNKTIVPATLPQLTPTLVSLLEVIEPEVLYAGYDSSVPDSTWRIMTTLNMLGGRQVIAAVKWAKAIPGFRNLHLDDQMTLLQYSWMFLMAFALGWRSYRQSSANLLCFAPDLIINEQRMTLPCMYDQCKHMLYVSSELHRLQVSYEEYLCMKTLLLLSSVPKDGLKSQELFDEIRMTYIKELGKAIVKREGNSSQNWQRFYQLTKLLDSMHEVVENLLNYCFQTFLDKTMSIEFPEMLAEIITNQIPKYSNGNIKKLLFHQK
Sequence of Ubiquitin carboxyl-terminal hydrolase 1 (Homo sapiens) (O94782 whole entry, looked up): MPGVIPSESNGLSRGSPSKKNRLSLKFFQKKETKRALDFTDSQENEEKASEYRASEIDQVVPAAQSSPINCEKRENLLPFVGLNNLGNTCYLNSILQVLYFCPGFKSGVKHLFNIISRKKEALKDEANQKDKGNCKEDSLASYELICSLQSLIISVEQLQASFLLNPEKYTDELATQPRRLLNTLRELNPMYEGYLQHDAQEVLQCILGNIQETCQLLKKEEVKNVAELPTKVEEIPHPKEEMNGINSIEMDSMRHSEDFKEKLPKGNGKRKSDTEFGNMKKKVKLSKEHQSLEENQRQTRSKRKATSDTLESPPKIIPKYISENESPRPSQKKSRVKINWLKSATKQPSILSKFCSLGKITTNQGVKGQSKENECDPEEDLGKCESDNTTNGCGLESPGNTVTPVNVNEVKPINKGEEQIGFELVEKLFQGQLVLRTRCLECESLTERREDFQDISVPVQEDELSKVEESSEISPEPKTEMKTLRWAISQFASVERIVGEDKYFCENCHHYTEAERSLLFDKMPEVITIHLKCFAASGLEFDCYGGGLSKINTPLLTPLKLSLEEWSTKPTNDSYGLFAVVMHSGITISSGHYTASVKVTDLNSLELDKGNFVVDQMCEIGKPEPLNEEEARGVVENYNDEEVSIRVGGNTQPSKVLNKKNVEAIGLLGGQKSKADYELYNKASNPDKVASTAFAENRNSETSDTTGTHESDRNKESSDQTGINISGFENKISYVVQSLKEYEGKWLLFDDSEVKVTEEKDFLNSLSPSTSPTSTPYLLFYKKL
Sequence of Lysosomal acid glucosylceramidase (Homo sapiens) (P04062 whole entry, looked up): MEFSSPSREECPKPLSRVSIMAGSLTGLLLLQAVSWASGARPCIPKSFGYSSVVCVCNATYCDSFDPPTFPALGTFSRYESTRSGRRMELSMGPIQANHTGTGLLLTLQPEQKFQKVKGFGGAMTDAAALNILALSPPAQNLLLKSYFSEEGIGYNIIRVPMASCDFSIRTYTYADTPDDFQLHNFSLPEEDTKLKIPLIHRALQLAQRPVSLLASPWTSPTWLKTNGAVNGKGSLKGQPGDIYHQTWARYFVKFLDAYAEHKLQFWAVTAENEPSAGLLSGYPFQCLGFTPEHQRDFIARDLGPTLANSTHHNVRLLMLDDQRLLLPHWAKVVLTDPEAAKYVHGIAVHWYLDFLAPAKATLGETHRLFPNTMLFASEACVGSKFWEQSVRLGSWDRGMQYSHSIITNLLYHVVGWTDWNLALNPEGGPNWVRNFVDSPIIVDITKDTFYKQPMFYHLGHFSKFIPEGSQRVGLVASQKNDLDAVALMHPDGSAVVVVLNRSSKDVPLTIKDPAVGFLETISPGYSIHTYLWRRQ
Sequence of Cytochrome P450 3A4 (Homo sapiens) (P08684 whole entry, looked up): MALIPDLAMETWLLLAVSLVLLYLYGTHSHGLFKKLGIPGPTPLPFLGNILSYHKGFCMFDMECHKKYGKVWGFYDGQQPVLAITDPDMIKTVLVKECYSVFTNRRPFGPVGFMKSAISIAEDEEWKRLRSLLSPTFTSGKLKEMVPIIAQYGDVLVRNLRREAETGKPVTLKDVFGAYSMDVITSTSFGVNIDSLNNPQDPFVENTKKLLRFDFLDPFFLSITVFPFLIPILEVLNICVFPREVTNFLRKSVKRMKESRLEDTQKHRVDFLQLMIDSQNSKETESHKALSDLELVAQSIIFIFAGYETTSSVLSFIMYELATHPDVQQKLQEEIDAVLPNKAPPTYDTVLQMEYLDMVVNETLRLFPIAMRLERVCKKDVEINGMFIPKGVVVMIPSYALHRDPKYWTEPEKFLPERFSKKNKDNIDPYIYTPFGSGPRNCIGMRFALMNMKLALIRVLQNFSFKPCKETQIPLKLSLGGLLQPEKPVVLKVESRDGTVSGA
Sequence of Cytochrome P450 2C19 (Homo sapiens) (P33261 whole entry, looked up): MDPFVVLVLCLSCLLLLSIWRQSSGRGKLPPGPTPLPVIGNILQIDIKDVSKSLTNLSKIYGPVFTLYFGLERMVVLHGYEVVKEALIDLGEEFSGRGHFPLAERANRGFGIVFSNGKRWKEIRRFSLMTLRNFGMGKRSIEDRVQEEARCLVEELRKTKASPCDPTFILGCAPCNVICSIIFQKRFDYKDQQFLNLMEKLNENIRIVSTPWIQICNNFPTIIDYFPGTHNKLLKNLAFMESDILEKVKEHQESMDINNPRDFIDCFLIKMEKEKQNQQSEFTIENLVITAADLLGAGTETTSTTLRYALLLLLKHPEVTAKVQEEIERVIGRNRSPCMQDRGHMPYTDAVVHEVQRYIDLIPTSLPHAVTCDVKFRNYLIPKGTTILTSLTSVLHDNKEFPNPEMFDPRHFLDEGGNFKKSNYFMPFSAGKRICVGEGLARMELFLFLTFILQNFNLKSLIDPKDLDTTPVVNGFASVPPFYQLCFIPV

For `Cc1noc(C)c1-c1ccc2ncnc(N3CCC(C(=O)O)CC3)c2c1`, the Potency in assay [1] is above 11.4 µM; in assay [3], 25.1 µM (active); in assay [6] it was above 46 µM; in [7], above 46 µM; in assay [10], 25.1 µM (active); in [11] it was 25.1 µM (active). In addition, the results for the activity change, negative = inhibition in assay [2] and in [4] were 8.06% and -4.03%, respectively. In addition, the activity, negative = inhibition in [5] was 10.8%. In addition, the Potency result in assay [8], in assay [9] and in assay [12] was “inactive” in each case. Also, the outcome in assay [13] was inactive.
Consider `COc1cccc(-c2nc(NCCNC(C)=O)c3ccccc3n2)c1`, for which the Potency in [1] is above 11.4 µM; in assay [3], 2.51 µM (active); in assay [6], above 46 µM; in assay [7], above 46 µM; in assay [15] it was 3.98 µM (active); in [10] it was 31.6 µM (active). For the same compound, the Potency in assay [11] was 28.2 µM (active). In addition, the values for the activity change, negative = inhibition in assay [2] and in assay [4] were -4.33% and 8.46%, respectively. Besides, in [5], the activity, negative = inhibition was 3.51%. Also, the Potency result in assay [8], in assay [9], in [14] and in assay [12] was “inactive” in each case. Moreover, in assay [13], the outcome was inactive.
As to `c1ccc(Nc2nc(-c3ccc4c(c3)OCO4)nc3ccccc23)cc1`, the Potency in assay [1] was 9.63 µM (active); in assay [3] it was 1.26 µM (active); in assay [6] it was above 46 µM; in [7] it was above 46 µM; in [16] it was 5.01 µM (active); in assay [17] it was 3.16 µM (active). Also, the Potency in assay [10] is 28.2 µM (active); in assay [11] it was 31.6 µM (active). Further, the activity change, negative = inhibition in assay [2] is -19.9%; in assay [4], -26.1%. In addition, the activity, negative = inhibition in assay [5] is -2.81%. Besides, the Potency result in [8], in assay [14] and in assay [12] was “inactive” in each case. Besides, the result in assay [13] was inactive.
As for `CN(C)c1nc(-c2cccnc2)nc2ccccc12`, the Potency was above 11.4 µM in assay [1]; 0.126 µM (active) in assay [3]; above 46 µM in [6]; above 46 µM in [7]; 7.94 µM (active) in assay [16]; 28.2 µM (active) in assay [10]. Besides, the Potency in assay [11] is 25.1 µM (active). Also, the activity change, negative = inhibition in assay [2] is 12.7%; in [4], -1.56%. In addition, the activity, negative = inhibition in assay [5] is -4.72%. Besides, the Potency result in assay [8], in assay [9], in [14] and in assay [12] was “inactive” each time. Besides, the outcome in [13] was inactive.
Turning to `COc1ccc(CNc2nc(-c3cccc(NS(C)(=O)=O)c3)nc3ccccc23)c(OC)c1`, the Potency in assay [3] is 15.8 µM (active); in assay [6], above 46 µM; in [7], above 46 µM; in assay [18] it was 0.158 µM (active); in assay [16], 2.51 µM (active). The Potency result in assay [8], in assay [14], in [10], in assay [11], in assay [19] and in assay [12] was “inactive” each time. Besides, in assay [13], the outcome was inactive.
With `c1cncc(-c2cc(NCc3cccs3)ncn2)c1`, the Potency was above 11.4 µM in [1]; 1 µM (active) in assay [3]; above 46 µM in assay [6]; above 46 µM in assay [7]; 2.51 µM (active) in assay [16]; 25.1 µM (active) in [10]. Besides, the Potency in [11] was 28.2 µM (active). Moreover, the activity change, negative = inhibition in [2] was 19%; in [4] it was 11.4%. The activity, negative = inhibition in assay [5] was 7.74%. Also, the Potency entry in [8], in assay [9], in assay [14] and in assay [12] was “inactive” in each case. For the same compound, in assay [13], the result was inactive.

Values taken from PubChem BioAssay (NCATS).
